Experimental data taken from PubChem BioAssay (EPA / NIEHS).
Where “and” joins values, the source holds several entries; their conditions need not be identical. Equal values may be shown once. Records with an inconclusive call do not appear. Calls of active or inactive are those of the source. How the source made its calls, unless noted: active means hit-call score of the fitted dose curve at least 0.9, where 1 is the maximum; inconclusive means response in the unintended direction; inactive means score below 0.9.

Experiments:
[1] = target: human CYP2B6, CYP2B6 (gene 1555) (UniProt P20813); experiment: NVS_ADME_hCYP2B6: NovaScreen (NVS) CYP450-related Enzyme Activity (ADME) Assay for human CYP2B6 (AID 2283101)
Outline: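 Recombinant human CYP2B6 with fluorogenic substrate, read by fluorescence intensity 1 h after dosing. Primary screen in duplicate at 10 uM, actives followed in concentration series; signal loss relative to acetonitrile control.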

[2] = target: Cytochrome P450 2C18 (Homo sapiens) (UniProt P33260); experiment: NVS_ADME_hCYP2C18: NovaScreen (NVS) CYP450-related Enzyme Activity (ADME) Assay for human CYP2C18 (AID 2283103; active means hit-call score of the fitted dose curve at least 0.9, where 1 is the maximum; inactive means score below 0.9)
Cytochrome P450 2C18 (Homo sapiens), sequence (P33260 whole entry, looked up): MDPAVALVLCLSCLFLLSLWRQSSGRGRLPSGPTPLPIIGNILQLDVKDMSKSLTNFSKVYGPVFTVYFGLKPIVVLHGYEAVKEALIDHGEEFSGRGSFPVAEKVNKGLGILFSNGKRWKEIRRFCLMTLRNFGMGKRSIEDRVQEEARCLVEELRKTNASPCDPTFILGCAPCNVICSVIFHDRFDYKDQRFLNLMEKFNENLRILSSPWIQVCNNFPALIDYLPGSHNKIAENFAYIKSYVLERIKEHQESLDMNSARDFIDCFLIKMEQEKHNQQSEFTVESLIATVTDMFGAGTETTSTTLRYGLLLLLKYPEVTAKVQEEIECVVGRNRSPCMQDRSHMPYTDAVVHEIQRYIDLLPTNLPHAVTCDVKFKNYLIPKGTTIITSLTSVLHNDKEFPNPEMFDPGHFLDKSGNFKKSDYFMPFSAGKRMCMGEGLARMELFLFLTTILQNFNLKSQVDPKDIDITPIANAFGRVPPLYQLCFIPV
Outline: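 Enzyme activity measured by fluorescence 0.5 h after compound addition, using recombinant CYP2C18 and a specific substrate. Actives from duplicate 10 uM screening were retested in concentration series (top 20 uM); acetonitrile served as negative baseline.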

[3] = target: human CYP2C9, CYP2C9 (gene 1559) (UniProt P11712); experiment: NVS_ADME_hCYP2C9: NovaScreen (NVS) CYP450-related Enzyme Activity (ADME) Assay for human CYP2C9 (AID 2283108)
human CYP2C9, CYP2C9 (gene 1559), sequence (P11712 whole entry, looked up): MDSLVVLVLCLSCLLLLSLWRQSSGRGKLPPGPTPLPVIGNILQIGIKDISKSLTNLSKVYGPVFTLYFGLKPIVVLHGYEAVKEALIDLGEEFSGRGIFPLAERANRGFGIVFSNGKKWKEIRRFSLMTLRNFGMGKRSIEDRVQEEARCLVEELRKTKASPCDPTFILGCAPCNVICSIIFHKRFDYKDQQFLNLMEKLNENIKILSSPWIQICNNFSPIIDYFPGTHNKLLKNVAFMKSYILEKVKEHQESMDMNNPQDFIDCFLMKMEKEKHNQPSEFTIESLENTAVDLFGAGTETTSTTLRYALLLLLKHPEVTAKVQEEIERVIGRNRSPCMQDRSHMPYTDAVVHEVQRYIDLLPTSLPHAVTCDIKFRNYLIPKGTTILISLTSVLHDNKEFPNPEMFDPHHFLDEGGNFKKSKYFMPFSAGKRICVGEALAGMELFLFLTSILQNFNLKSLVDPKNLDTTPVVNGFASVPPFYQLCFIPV
Outline: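 Cell-free assay of recombinant human CYP2C9 produced in Sf9 cells, with enzyme activity read by fluorescence intensity 0.75 h after compound addition. Loss of signal versus an acetonitrile negative control indicates inhibition. Primary screen used 10 uM in duplicate; actives were retested in concentration series.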

[4] = target: Cytochrome P450 2C19 (Homo sapiens) (UniProt P33261); experiment: NVS_ADME_hCYP2C19: NovaScreen (NVS) CYP450-related Enzyme Activity (ADME) Assay for human CYP2C19 (AID 2283113);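 further: potency for inhibition seen as loss of fluorescent signal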
Outline: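 Fluorescence intensity was measured 1 hour after chemicals were added to insect-cell-derived recombinant CYP2C19 with fluorogenic substrate. Decreased signal versus acetonitrile control was taken as reduced enzyme activity; initial testing used 10 uM in duplicate.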

[5] = target: rat CYP2A1, Cyp2a1 (gene 24894) (UniProt P11711); experiment: NVS_ADME_rCYP2A1: NovaScreen (NVS) CYP450-related Enzyme Activity (ADME) Assay for rat CYP2A1 (AID 2283114; active means hit-call score of the fitted dose curve at least 0.9, where 1 is the maximum; inactive means score below 0.9)
rat CYP2A1, Cyp2a1 (gene 24894), sequence (P11711 whole entry, looked up): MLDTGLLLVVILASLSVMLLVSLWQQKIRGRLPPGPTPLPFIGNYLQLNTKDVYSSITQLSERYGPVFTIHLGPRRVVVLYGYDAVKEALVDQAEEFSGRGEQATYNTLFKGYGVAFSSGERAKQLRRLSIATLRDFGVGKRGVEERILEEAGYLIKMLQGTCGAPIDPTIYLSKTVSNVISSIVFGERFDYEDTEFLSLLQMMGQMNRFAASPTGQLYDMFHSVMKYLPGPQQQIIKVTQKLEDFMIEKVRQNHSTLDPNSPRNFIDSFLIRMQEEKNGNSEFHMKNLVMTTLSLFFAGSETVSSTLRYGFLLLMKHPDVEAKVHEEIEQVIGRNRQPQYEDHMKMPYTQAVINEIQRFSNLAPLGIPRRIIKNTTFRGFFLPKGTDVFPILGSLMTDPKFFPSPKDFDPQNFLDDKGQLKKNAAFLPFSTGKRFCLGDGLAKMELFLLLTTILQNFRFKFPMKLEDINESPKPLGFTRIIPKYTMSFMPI
Outline: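 Cell-free fluorescence enzyme-activity read on recombinant rat CYP2A1, taken 0.75 h post-dosing. Compounds were screened in duplicate at 10 uM, then hits tested in concentration series (max 20 uM); inhibition scored relative to acetonitrile baseline.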

[6] = target: rat CYP2A2, Cyp2a2 (gene 24895) (UniProt P15149); experiment: NVS_ADME_rCYP2A2: NovaScreen (NVS) CYP450-related Enzyme Activity (ADME) Assay for rat CYP2A2 (AID 2283116)
rat CYP2A2, Cyp2a2 (gene 24895), sequence (P15149 whole entry, looked up): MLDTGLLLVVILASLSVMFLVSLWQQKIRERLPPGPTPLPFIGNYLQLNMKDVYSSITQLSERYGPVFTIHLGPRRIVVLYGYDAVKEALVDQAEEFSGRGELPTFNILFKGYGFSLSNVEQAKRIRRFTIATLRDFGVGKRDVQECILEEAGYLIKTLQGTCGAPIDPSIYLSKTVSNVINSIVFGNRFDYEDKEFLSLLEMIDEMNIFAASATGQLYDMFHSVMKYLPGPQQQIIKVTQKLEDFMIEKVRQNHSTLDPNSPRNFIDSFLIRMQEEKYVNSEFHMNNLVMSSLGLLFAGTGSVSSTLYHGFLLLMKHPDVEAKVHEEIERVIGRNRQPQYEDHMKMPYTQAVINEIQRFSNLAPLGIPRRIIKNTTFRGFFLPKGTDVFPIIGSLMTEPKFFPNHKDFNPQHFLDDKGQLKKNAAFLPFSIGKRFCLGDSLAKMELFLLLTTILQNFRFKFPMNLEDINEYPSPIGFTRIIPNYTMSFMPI
Outline: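 Compounds first tested in duplicate at 10 uM, then in singleton concentration series up to 20 uM when over threshold. Activity of the recombinant enzyme read by fluorescence at 0.2 h, normalised to acetonitrile vehicle.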

[7] = target: rat CYP2C11, Cyp2c11 (gene 29277) (UniProt P08683); experiment: NVS_ADME_rCYP2C11: NovaScreen (NVS) CYP450-related Enzyme Activity (ADME) Assay for rat CYP2C11 (AID 2283118)
Outline: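 Screened first at 10 uM in duplicate, hits followed by concentration-response. Recombinant rat enzyme activity monitored by fluorescence 0.33 h post-dosing, normalised to acetonitrile negative control.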

[8] = target: rat CYP2C12, Cyp2c12 (gene 25011) (UniProt P11510); experiment: NVS_ADME_rCYP2C12: NovaScreen (NVS) CYP450-related Enzyme Activity (ADME) Assay for rat CYP2C12 (AID 2283119)
Outline: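 Fluorescent-substrate turnover by recombinant rat CYP2C12, measured at 0.5 h, normalized to acetonitrile vehicle. Chemicals screened first at a single 10 uM concentration in duplicate, with concentration series for actives.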

rat CYP2C6, gene 293989 = experiment: NVS_ADME_rCYP2C6: NovaScreen (NVS) CYP450-related Enzyme Activity (ADME) Assay for rat CYP2C6 (AID 2283120)
Outline: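 Compounds first tested in duplicate at 10 uM, hits (e.g. 30% inhibition) re-run in singleton dose series to a 20 uM top concentration. Enzyme activity of recombinant rat CYP2C6 measured via fluorescent substrate turnover after 1 h; acetonitrile baseline.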

rat CYP3A1, gene 25642 = experiment: NVS_ADME_rCYP3A1: NovaScreen (NVS) CYP450-related Enzyme Activity (ADME) Assay for rat CYP3A1 (AID 2283126)
Outline: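 Compounds went first at 10 uM duplicate, then to series with 20 uM maximum. Fluorescence from substrate turnover by the recombinant enzyme was measured 0.5 h post-dosing, inhibition scored against acetonitrile vehicle.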

[9] = target: human CYP1A2, CYP1A2 (gene 1544) (UniProt P05177); experiment: NVS_ADME_hCYP1A2: NovaScreen (NVS) CYP450-related Enzyme Activity (ADME) Assay for human CYP1A2 (AID 2283102);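 on AC50: potency for inhibition since loss of fluorescence marks reduced CYP1A2 activity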
human CYP1A2, CYP1A2 (gene 1544), sequence (P05177 whole entry, looked up): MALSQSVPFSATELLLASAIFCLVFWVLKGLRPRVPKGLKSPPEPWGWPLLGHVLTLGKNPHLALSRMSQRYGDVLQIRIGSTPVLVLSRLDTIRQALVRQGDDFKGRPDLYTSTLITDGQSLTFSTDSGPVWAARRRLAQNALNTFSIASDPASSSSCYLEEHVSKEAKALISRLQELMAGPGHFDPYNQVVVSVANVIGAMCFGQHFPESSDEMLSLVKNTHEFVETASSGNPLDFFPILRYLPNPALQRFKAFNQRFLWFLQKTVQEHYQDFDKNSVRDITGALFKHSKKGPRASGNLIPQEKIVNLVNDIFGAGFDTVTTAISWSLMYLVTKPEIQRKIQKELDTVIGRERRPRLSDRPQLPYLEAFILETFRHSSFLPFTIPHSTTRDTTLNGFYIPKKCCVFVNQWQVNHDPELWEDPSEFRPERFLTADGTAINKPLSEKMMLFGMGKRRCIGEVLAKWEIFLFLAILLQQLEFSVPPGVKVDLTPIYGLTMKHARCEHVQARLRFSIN
Outline: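 rec. hCYP1A2 (insect cells), cell-free; fluorogenic substrate; 0.5 h; FI read. Baseline = acetonitrile; signal loss = inhibition. 10 uM duplicate primary → conc. series for actives.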

[10] = target: rat CYP2D1, Cyp2d1 (gene 266684) (UniProt P10633); experiment: NVS_ADME_rCYP2D1: NovaScreen (NVS) CYP450-related Enzyme Activity (ADME) Assay for rat CYP2D1 (AID 2283122)
rat CYP2D1, Cyp2d1 (gene 266684), sequence (P10633 whole entry, looked up): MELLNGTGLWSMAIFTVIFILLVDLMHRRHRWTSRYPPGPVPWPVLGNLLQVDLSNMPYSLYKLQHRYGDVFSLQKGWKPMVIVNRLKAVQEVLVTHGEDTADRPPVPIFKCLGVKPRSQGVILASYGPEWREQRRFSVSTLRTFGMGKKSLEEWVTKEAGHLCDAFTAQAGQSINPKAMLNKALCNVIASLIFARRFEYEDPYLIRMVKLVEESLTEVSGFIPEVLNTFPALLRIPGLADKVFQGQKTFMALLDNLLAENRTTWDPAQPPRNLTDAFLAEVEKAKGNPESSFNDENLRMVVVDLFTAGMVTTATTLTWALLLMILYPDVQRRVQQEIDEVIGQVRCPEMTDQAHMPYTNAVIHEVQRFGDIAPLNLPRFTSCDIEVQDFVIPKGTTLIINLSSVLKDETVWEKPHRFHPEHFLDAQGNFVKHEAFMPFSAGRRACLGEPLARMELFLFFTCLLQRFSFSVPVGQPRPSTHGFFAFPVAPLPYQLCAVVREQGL
Outline: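 Rat CYP2D1 enzyme activity measured by fluorescence intensity in a cell-free format, 0.75 h post-dosing, acetonitrile as negative control. Screening at 10 uM in duplicate, with actives followed in concentration series up to 20 uM.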

[11] = target: rat CYP2D2, Cyp2d26 (gene 25053) (UniProt P10634); experiment: NVS_ADME_rCYP2D2: NovaScreen (NVS) CYP450-related Enzyme Activity (ADME) Assay for rat CYP2D2 (AID 2283124)
rat CYP2D2, Cyp2d26 (gene 25053), sequence (P10634 whole entry, looked up, canonical isoform): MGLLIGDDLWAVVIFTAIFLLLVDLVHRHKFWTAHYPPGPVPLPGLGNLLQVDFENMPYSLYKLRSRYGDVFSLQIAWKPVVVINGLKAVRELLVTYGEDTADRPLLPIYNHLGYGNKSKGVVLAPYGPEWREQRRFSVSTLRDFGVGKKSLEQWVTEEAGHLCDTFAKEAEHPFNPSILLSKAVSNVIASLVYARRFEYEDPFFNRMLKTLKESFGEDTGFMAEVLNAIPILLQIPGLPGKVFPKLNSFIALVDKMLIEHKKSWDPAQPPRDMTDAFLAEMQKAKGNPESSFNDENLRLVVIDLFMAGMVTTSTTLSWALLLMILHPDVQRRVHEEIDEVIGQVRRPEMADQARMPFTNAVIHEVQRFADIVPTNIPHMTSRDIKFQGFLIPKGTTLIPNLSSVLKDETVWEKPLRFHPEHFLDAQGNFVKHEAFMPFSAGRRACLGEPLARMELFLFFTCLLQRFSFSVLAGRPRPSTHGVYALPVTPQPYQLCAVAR
Outline: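 Single-concentration duplicate testing at 10 uM, followed by concentration-response (top 20 uM) for chemicals passing threshold. Enzyme activity of the recombinant rat isoform measured by fluorescence after 0.75 h, acetonitrile as baseline.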

[12] = target: human CYP2J2, CYP2J2 (gene 1573) (UniProt P51589); experiment: NVS_ADME_hCYP2J2: NovaScreen (NVS) CYP450-related Enzyme Activity (ADME) Assay for human CYP2J2 (AID 2283106)
Outline: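 Chemicals were first tested at 10 uM in duplicate, and hits meeting criteria such as 30% inhibition were run in singleton concentration series with a 20 uM top concentration. Enzyme activity of recombinant CYP2J2 was measured by fluorescence after 1 h, relative to acetonitrile.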

[13] = target: rat CYP1A2, Cyp1a2 (gene 24297) (UniProt P04799); experiment: NVS_ADME_rCYP1A2: NovaScreen (NVS) CYP450-related Enzyme Activity (ADME) Assay for rat CYP1A2 (AID 2283115)
rat CYP1A2, Cyp1a2 (gene 24297), sequence (P04799 whole entry, looked up): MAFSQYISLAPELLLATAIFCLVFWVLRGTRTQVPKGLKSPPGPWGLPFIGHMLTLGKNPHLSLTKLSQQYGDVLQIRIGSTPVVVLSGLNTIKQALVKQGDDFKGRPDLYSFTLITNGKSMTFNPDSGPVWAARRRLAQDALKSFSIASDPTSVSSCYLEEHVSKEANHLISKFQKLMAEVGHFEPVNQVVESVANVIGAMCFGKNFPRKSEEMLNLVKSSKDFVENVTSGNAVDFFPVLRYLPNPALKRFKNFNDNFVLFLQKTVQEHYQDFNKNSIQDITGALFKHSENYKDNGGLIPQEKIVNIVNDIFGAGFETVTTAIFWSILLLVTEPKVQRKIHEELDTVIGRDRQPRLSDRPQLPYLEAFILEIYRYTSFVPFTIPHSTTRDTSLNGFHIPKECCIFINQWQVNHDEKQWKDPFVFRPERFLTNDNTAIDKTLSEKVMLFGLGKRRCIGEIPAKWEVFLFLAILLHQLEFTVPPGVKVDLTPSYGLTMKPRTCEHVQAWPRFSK
Outline: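 Primary testing ran in duplicate at 10 uM, with actives re-tested across concentration series. Fluorescence intensity from substrate turnover by recombinant protein, measured 1 hour post-dosing, with signal loss scored against acetonitrile vehicle.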

[14] = target: rat CYP2C13, Cyp2c13 (gene 171521) (UniProt P20814); experiment: NVS_ADME_rCYP2C13: NovaScreen (NVS) CYP450-related Enzyme Activity (ADME) Assay for rat CYP2C13 (AID 2283121)
Outline: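 Inhibition is read as decreased fluorescent product formation, referenced to acetonitrile vehicle. Cell-free recombinant rat Cyp2c13 reaction ran 0.75 hour; compounds first at 10 uM in duplicate, then concentration series for actives.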

[15] = target: rat CYP3A2, Cyp3a2 (gene 266682) (UniProt P05183); experiment: NVS_ADME_rCYP3A2: NovaScreen (NVS) CYP450-related Enzyme Activity (ADME) Assay for rat CYP3A2 (AID 2283128)
rat CYP3A2, Cyp3a2 (gene 266682), sequence (P05183 whole entry, looked up): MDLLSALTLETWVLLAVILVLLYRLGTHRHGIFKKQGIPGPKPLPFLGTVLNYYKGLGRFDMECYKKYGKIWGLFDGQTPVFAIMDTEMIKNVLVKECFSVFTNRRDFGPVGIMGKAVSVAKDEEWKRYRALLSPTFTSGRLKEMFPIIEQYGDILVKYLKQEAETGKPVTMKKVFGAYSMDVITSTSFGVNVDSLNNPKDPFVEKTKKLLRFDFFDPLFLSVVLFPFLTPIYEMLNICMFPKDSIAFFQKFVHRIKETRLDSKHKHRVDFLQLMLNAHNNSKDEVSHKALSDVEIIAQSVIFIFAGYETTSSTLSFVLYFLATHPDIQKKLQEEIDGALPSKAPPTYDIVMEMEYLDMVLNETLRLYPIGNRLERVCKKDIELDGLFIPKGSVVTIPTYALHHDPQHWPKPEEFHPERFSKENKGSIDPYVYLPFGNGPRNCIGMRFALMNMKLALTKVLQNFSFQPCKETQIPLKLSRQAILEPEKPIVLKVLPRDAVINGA
Outline: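 Fluorescence readout of extracted rat CYP3A2 activity 0.5 h post-dose, acetonitrile as negative control. Single-point testing in duplicate at 10 uM, followed by concentration series to a 20 uM maximum for actives.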

[16] = target: human CYP2C8, CYP2C8 (gene 1558) (UniProt P10632); experiment: NVS_ADME_hCYP2C8: NovaScreen (NVS) CYP450-related Enzyme Activity (ADME) Assay for human CYP2C8 (AID 2283104; active means hit-call score of the fitted dose curve at least 0.9, where 1 is the maximum; inactive means score below 0.9)
human CYP2C8, CYP2C8 (gene 1558), sequence (P10632 whole entry, looked up): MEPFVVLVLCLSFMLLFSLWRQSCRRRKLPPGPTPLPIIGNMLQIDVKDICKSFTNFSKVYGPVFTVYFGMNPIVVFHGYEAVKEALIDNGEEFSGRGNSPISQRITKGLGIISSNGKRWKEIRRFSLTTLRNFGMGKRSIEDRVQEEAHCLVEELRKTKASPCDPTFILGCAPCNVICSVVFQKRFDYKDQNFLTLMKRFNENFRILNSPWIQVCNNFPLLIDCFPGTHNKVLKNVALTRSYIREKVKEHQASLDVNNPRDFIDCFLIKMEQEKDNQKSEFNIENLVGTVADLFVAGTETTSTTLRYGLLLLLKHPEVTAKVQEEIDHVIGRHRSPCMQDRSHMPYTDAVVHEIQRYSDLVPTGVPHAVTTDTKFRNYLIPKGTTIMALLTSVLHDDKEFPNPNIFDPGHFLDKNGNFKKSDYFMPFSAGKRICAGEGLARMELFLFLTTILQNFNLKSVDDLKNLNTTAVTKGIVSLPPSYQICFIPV
Outline: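 Fluorescence readout of substrate turnover by recombinant CYP2C8 after 0.5 h, baseline acetonitrile. Single-concentration duplicate screen at 10 uM preceded singleton concentration series (max 20 uM) for compounds passing the inhibition threshold.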

[17] = target: human CYP2D6, CYP2D6 (gene 1565) (UniProt P10635); experiment: NVS_ADME_hCYP2D6: NovaScreen (NVS) CYP450-related Enzyme Activity (ADME) Assay for human CYP2D6 (AID 2283107)
Outline: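 Insect-cell recombinant enzyme + fluorogenic substrate, cell-free; 1 h incubation; fluorescence intensity readout. Acetonitrile = neg. ctrl/baseline. Single-point 10 uM, duplicate; follow-up concentration series.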

Measured: AC50

N#CC(CCc1ccc(Cl)cc1)(Cn1cncn1)c1ccccc1 (stereo unspecified)
active: [1] 429 nM | [2] 428 nM | [3] 1140 nM | [4] 191 nM | [6] 20 nM | [7] 267 nM | [8] 250 nM | rat CYP2C6, gene 293989 1440 nM | rat CYP3A1, gene 25642 449 nM
inactive: [5]

CCOC(=O)C(Cl)Cc1cc(-n2nc(C)n(C(F)F)c2=O)c(F)cc1Cl (stereo unspecified)
active: [4] 10000 nM
inactive: [9] | [2] | [5] | [10] | [11]

COC(=O)c1ccccc1C(=O)OC
inactive: [5]

O=C(Nc1ccccc1)Nc1ccnc(Cl)c1
active: [12] 2150 nM | [3] 2460 nM | [14] 10000 nM | [10] 10000 nM | [15] 6440 nM
inactive: [13]

CCCCOC(=O)c1ccccc1C(=O)OCCCC
active: [9] 7.03 µM and 7.88 µM | [4] 6.73 µM and 7.37 µM
inactive: [16] | [6]

CC1=C(C(=O)Nc2ccccc2)SCCO1
inactive: [13]
active: [9] 6.47 µM | [5] 6720 nM

C#CCOS(=O)OC1CCCCC1Oc1ccc(C(C)(C)C)cc1 (stereo unspecified)
active: [2] 10000 nM | [4] 14300 nM | [11] 10000 nM
inactive: [9] | [3]

Cc1ccc(-c2c(Cl)nc(C#N)n2S(=O)(=O)N(C)C)cc1
inactive: [13]
active: [9] 5.8 µM | [2] 10000 nM | [16] 3900 nM | [3] 4540 nM | [4] 7380 nM | [5] 7380 nM | [7] 6130 nM | [10] 13000 nM | [11] 4310 nM | rat CYP3A1, gene 25642 2880 nM | [15] 1100 nM

N#Cc1nn(-c2c(Cl)cc(C(F)(F)F)cc2Cl)c(N)c1S(=O)C(F)(F)F (stereo unspecified)
active: [3] 1140 nM | [4] 751 nM

CN(C)C(=S)SSC(=S)N(C)C
active: [2] 2260 nM | [12] 6560 nM | [17] 2150 nM | [3] 1920 nM | [4] 780 nM | [5] 2830 nM | [8] 1980 nM | rat CYP2C6, gene 293989 1280 nM | [14] 991 nM | rat CYP3A1, gene 25642 3200 nM | [15] 2420 nM
inactive: [13]
